Screen size: about 320,000 compounds; about 2,100 (0.66%) were called active.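 How the source made its calls: active means inhibition above the mean inhibition of all tested compounds plus 3 SD, set per campaign (cut at about 40% in these data); inactive means the rest.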 The full list was thinned out, with actives kept by preference.

For orientation: inhibition means the relative decrease from the control value, in per cent.

In this assay the target is Induced myeloid leukemia cell differentiation protein Mcl-1 (Homo sapiens) (UniProt Q07820). Put plainly: inhibitors of MCL1 binding to BIM-BH3, primary screen, biochemical, fluorescence polarization (AID 2057).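 Further: 0% = DMSO wells and 100% = unlabeled Bim-BH3 peptide control; higher means more loss of mP so more displacement of Bim peptide.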 The following applies: GST-MCL1 / FITC-Bim-BH3 fluorescence polarization; at 10.9 µM; stronger effect = higher value. In general terms: Fluorescence polarisation rises when a labelled molecule tumbles more slowly, as on binding a larger partner.
Sequence of Induced myeloid leukemia cell differentiation protein Mcl-1 (Homo sapiens) (Q07820 whole entry, looked up): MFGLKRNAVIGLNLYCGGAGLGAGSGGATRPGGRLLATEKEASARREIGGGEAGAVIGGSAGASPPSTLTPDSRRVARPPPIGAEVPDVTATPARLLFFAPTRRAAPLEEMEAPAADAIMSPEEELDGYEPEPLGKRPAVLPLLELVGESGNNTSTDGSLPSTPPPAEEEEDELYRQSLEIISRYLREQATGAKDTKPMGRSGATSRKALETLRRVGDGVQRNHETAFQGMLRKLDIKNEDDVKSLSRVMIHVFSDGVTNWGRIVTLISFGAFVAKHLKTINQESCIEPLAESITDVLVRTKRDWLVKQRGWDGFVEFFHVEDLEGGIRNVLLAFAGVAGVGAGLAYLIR
Consider `Cc1ccc(C2C(C#N)C(C#N)N3CCCN23)cc1` (centres undefined), for which the inhibition was -13.7% (inactive).
Turning to `Cc1ccc(OS(=O)(=O)c2ccc(-c3csc(C)n3)s2)c(C)c1`, the inhibition is 2.53% (inactive).
Take `C=C(C)CSc1nnc(-c2ccc(C)cc2)n1N`: the inhibition was -0.24% (inactive).
In the case of `COCCOC(=O)c1sc(=S)n(CCOC)c1N` it was 105% (active); in that of `O=C(Nc1ccc(C(=O)O)c(O)c1)c1ccccc1`, -1.25% (inactive).
The value for `O=C(O)CCn1c(Cc2ccccc2)nc2ccccc21` was 1.68% (inactive); that for `COC(=O)c1cc(NS(=O)(=O)c2ccc3c(c2)c(=O)n(C)c(=O)n3C)cc(C(=O)OC)c1` was 3.04% (inactive).
The value for `CCN(C(=O)CSc1ncnc2sccc12)c1c(N)n(Cc2ccccc2)c(=O)[nH]c1=O` was 0.53% (inactive).
`CN(C(=O)COC(=O)c1cc(-c2ccco2)nc2ccccc12)C1CCS(=O)(=O)C1` (centres undefined): the inhibition was 105% (active).
In the case of `CCOc1ccc(C2=CC(c3ccccc3)n3ncnc3N2)cc1` (centres undefined) it was 6.81% (inactive); in that of `CNC(=O)c1cccc2nc3ccccc3nc12`, 2.56% (inactive).
Regarding `O=C(NN1C(=O)C2C(C1=O)C1C=CC2C12CC2)c1ccccc1Cl` (centres undefined), the inhibition is 1.2% (inactive).
For the compound `Cn1c2ccccc2c(=O)c2c(=O)n(Cc3ccco3)c(COc3ccccc3)nc21`, the inhibition was 60.6% (active).
The value for `Cc1cc(C)cc(NC(=O)NCc2ccccn2)c1` was 1.97% (inactive).
In the case of `COc1ccc2nc(N3CCCC(O)C3)c(C#N)cc2c1` (centres undefined) it was 26.1% (inactive).
With `COc1ccc(-c2nc(CS(=O)CC(=O)NCc3ccccn3)c(C)o2)cc1` (centres undefined), the inhibition was 111% (active).
The value for `CCCCCCn1c(CN2CCCC(C)C2)nc2c1c(=O)n(C)c(=O)n2C` (centres undefined) was 4.79% (inactive).
In the case of `CCC1CCCCN1C(=S)Nc1ccc(SC(F)F)cc1` (centres undefined) it was 7.19% (inactive); in that of `O=c1[nH]n2c(-c3ccccc3)nc(O)c2c2ccccc12`, -5.68% (inactive); in that of `CCN(CC)C(=O)CC(c1ccc2c(c1)OCO2)c1c(OC)cc(OC)c2c(-c3ccccc3)cc(=O)oc12` (centres undefined), 2.43% (inactive).
Turning to `COc1ccccc1NC(=O)C[n+]1ccccc1`, the inhibition was -1.7% (inactive).
For the compound `Cc1ccc2nc(COc3ccc(N(C)S(=O)(=O)c4ccccc4)cc3)cc(=O)n2c1`, the inhibition was 42% (active).
With `CCOc1ccccc1NC(=S)N1CCN(c2cccc(C)c2C)CC1`, the inhibition was 4.81% (inactive).
As to `COC(=O)[C@H](Cc1ccccc1)NC(=O)Nc1ccc(OC)cc1`, the inhibition is 2.03% (inactive).
As for `CN(C)/C=C1/Nc2ccccc2C1=O`, the inhibition was 5.28% (inactive).
Consider `C=CCOC(=O)C1=C(C)N=C2SCCC(=O)N2C1/C=C/c1ccccc1OC` (centres undefined), for which the inhibition is -0.33% (inactive).
As to `CCCN1C2=C(C(=O)CCC2)C(c2ccc(O)c(Br)c2)C2=C1CCCC2=O`, the inhibition was 43.5% (active).
The value for `O=C(O)c1ccc(S(=O)(=O)N2CCOCC2)o1` was -0.62% (inactive).
The value for `CCCN(C(=O)c1nc2nccc(C)n2n1)c1c(N)n(Cc2ccccc2)c(=O)[nH]c1=O` was 0.15% (inactive); that for `CC[C@]1(O)C[C@@H]2CN(CCc3c([nH]c4ccccc34)[C@@](C(=O)OC)(c3cc4c(cc3OC)N(C)[C@H]3[C@@](O)(C(=O)OC)[C@H](OC(C)=O)[C@]5(CC)C=CCN6CC[C@]43[C@@H]65)C2)C1` was 119% (active).
Consider `O=C(O)C1C2CC2CN1C(=O)c1ccc(Cl)cc1Cl` (centres undefined), for which the inhibition was 0.95% (inactive).
As to `Cc1c(C)c(C)c2[nH]c(=S)[nH]c2c1C`, the inhibition was -26% (inactive).
For the compound `O=C(CCCn1c(SCC(=O)c2ccc(F)cc2)nc2ccccc2c1=O)NCc1ccco1`, the inhibition was 2.72% (inactive).
In the case of `O=C(OCC1OC(Oc2ccc(O)cc2)C(O)C(O)C1O)c1ccccc1` (centres undefined) it was -1.58% (inactive).
In the case of `COc1ccc(Nc2nc(-c3cccnc3)nc3ccccc23)cn1`, the inhibition was 128% (active).
For `CCCC1OC23CCCCC2C(C#N)(C#N)C1(C#N)C(=N)O3` (centres undefined), the inhibition was 95.8% (active).
In the case of `O=C(COC(=O)C1CCN(S(=O)(=O)c2ccc3c(c2)OCCO3)CC1)Nc1ccccc1OC(F)F` it was 0.49% (inactive).
For `CN(CCOc1ccccc1)C(=O)c1cc(-c2ccco2)nc2ccccc12`, the inhibition was 46% (active).
The value for `CC(=O)N(CC(O)CO)c1c(I)c(C(=O)NCC(O)CO)c(I)c(C(=O)NCC(O)CO)c1I` (centres undefined) was -0.91% (inactive).
Turning to `N#CC1=C(N)C(C#N)(C#N)[C@H](c2ccsc2)[C@H]2COCC=C12`, the inhibition is 32.7% (inactive).
The value for `Cc1nc2nc(C)c(NS(=O)(=O)c3ccc(C(C)(C)C)cc3)c(=O)n2[nH]1` was 0.66% (inactive); that for `CC(NC(=O)CSc1nc2c(cc1C#N)CN(C)CC2)c1ccccc1` (centres undefined) was 45% (active); that for `CC(OC(=O)c1ccccc1NCCO)C(=O)Nc1ccnn1C(C)C` (centres undefined) was 1.18% (inactive).
The value for `CCCCNc1nc2ccccc2nc1NS(=O)(=O)c1cccs1` was 2.76% (inactive).
For the compound `CCC(=O)c1ccc(OCC(=O)Nc2ccc(N3CCCCC3)cc2)cc1`, the inhibition was 0.81% (inactive).
`CCOc1ccc(N(CC(=O)NCC2CCCO2)S(=O)(=O)c2ccc(C)cc2)cc1` (centres undefined): the inhibition is -3.41% (inactive).
The value for `CCOC(=O)c1c(N)sc(C(C)=O)c1C` was 12.2% (inactive).
Consider `COc1ccc(N2CC(C(=O)NCCN3C(=O)S/C(=C\c4cccnc4)C3=O)CC2=O)c(OC)c1` (centres undefined), for which the inhibition is 166% (active).
In the case of `COc1ccc(OC)c(NC(=O)CN(C)CCOc2ccc(Br)cc2)c1` it was -19.6% (inactive); in that of `COc1cccc(-c2nc(CS(=O)CC(=O)NCc3ccc(F)cc3)c(C)o2)c1` (centres undefined), 0.44% (inactive); in that of `COc1cc([C@H](Cc2ccccc2)NC(C)=O)oc(=O)c1`, 59.4% (active).
The value for `Cc1[nH]c2ccccc2c1C(=O)CN1CCCC(C)C1` (centres undefined) was -7.18% (inactive); that for `COc1ccc(N2CC(C(=O)N[C@@H](C)C(=O)N3CCCCC3)CC2=O)cc1` (some centres undefined) was 3.6% (inactive).
The value for `CC1CCN(C(=O)c2ccc(S(=O)(=O)Cc3cc(F)ccc3F)c([N+](=O)[O-])c2)CC1` was 6.72% (inactive).
In the case of `CCCn1c(C2CCCN2c2nc(-c3ccc(C)cc3)cs2)nc2cc(Cl)c(N3CCCCC3)cc21` (centres undefined), the inhibition is 75.2% (active).
The value for `O=c1[nH]c(=O)c2nc3ccccc3nc2[nH]1` was 40.2% (active).
In the case of `O=C1c2ccccc2C(=O)c2c1cccc2N1CCN(C/C=C/c2ccccc2)CC1`, the inhibition is 13.8% (inactive).
The value for `C=CCN1C=C2C(=O)C(C)(OC(=O)CCc3ccccc3)C(=O)C=C2C=C1c1ccc(C#N)cc1` (centres undefined) was 23.9% (inactive); that for `CCCCn1c(N)c(N(CC(C)C)C(=O)c2ccc(-n3c(C)ccc3C)cc2)c(=O)[nH]c1=O` was -0.69% (inactive).
As for `CN(C)S(=O)(=O)c1ccc(N/C=C(\[N+](=O)[O-])S(=O)(=O)c2ccccc2)cc1`, the inhibition is 2.14% (inactive).
As to `O=C(CC1N=C2c3ccccc3N=C(SCc3ccccc3Cl)N2C1=O)NCc1ccco1` (centres undefined), the inhibition is 19.4% (inactive).
On to `COc1ccccc1/C=C/C(=O)NC(=S)N1CCOCC1`, for which the inhibition is -5.3% (inactive).
The value for `Oc1ccc2ccccc2c1N=Nc1nccs1` was 61.4% (active); that for `Cc1c(NC(=O)C(C)OC(=O)c2c3c(nc4ccccc24)CCC(C)C3)c(=O)n(-c2ccccc2)n1C` (centres undefined) was -4.73% (inactive); that for `COC(=O)C1=C(Nc2ccc(C)cc2)C=C(C)C(C(=O)OC)C1c1ccc(F)cc1` (centres undefined) was -0.87% (inactive).
As for `CCCn1c(O)c(CN2CCCC(C)C2)c(C)c(C#N)c1=O` (centres undefined), the inhibition was 57.2% (active).
In the case of `COc1ccccc1C(=O)N/C(=C/c1ccco1)C(=O)Nc1ccc(C(=O)O)cc1` it was 12.1% (inactive); in that of `CCCCn1c(N)c(N(CCOC)C(=O)c2sc3ccccc3c2Cl)c(=O)[nH]c1=O`, -3.09% (inactive); in that of `COC/C=C/C1=CC2=CC(=O)C(C)(OC(=O)CCC(=O)OC)C(=O)C2=CO1` (centres undefined), 64.3% (active).
Regarding `Cc1ccc(C(=O)COC(=O)CCCC(=O)NC2CCCCC2)cc1[N+](=O)[O-]`, the inhibition is -0.81% (inactive).
As to `O=C(Cn1cnc2ccccc21)Nc1ccccc1-c1ccccc1`, the inhibition is 6.02% (inactive).
The value for `Oc1ccc(-c2onc3ccc(Cl)cc23)cc1` was -2.01% (inactive).
The value for `COc1ccc2[nH]c(C)c(CCN(Cc3cccs3)C(=S)Nc3ccccc3OC)c2c1` was 65.3% (active); that for `CCN1CCN(CC(=O)c2cc(OC)c(OC)c(OC)c2)CC1` was 0.87% (inactive); that for `O=C(N/N=C\c1cc(Br)c(Br)o1)C1COc2ccccc2O1` (centres undefined) was 10.5% (inactive).
In the case of `O=C(O)c1ccc2c3c(cccc13)C(=O)N(OS(=O)(=O)c1ccccc1)C2=O` it was -8.23% (inactive); in that of `COc1cc2c(cc1OC)C(C)N(S(=O)(=O)c1cnc(Cl)c(Cl)c1)CC2` (centres undefined), 0.66% (inactive).
With `CCCn1c(C(C)Nc2nc(-c3ccc(C)cc3)cs2)nc2cc(Cl)c(N3CCCCC3)cc21` (centres undefined), the inhibition was 5.75% (inactive).
In the case of `COc1ccc(NC(=O)C(=O)NCC(c2ccco2)N2CCc3ccccc3C2)cc1` (centres undefined) it was 2.73% (inactive); in that of `O=c1[nH]c2ccccc2n2c(-c3ccccc3)nnc12`, 57% (active); in that of `COc1ccc(CCN2C(=O)N(c3ccc(OC)cc3)C(=O)C2CC(=O)Nc2ccc(OC)cc2)cc1` (centres undefined), 2.06% (inactive).
The value for `CCn1c(=S)sc2c(=O)n(CC(=O)Nc3cccc(Br)c3)c(C)nc21` was -2.89% (inactive).
In the case of `O=C(CCCn1c(SCC(=O)c2ccccc2)nc2ccccc2c1=O)NCC1CCCO1` (centres undefined) it was 0.98% (inactive); in that of `O=C1CCN(C(=O)Nc2ccccc2)N1`, -0.78% (inactive).
In the case of `CC(C)COC(=O)C1C2C=CC3(CN(C(C)c4ccc(Br)cc4)C(=O)C13)O2` (centres undefined), the inhibition was -1.26% (inactive).
The value for `COc1ccc(C2/C=C\CN(S(=O)(=O)c3cccs3)CC(=O)N2Cc2ccc(F)cc2)cc1` (centres undefined) was 3.81% (inactive).
In the case of `CCOC(=O)c1ccc(NC(=O)Cn2cnc3cc(C)c(C)cc32)cc1` it was 5.35% (inactive); in that of `CC[N+](C)(CC)CCC[n+]1c(-c2ccccc2)c2cc(N)ccc2c2ccc(N)cc21`, 122% (active); in that of `CC1=NN(C(C)C)C(=O)C1`, -2.13% (inactive).
In the case of `Cc1cc(CNC(=O)C2CCC(=O)N(CCc3ccc(Cl)cc3)C2)no1` (centres undefined) it was 2.34% (inactive).
On to `CN(C)[C@@H]1C(=O)C(C(N)=O)=C(O)[C@@]2(O)C(=O)C3=C(O)c4c(O)ccc(Cl)c4[C@@H](O)[C@H]3C[C@@H]12`, for which the inhibition is 31.5% (inactive).
`COc1ccc(C(=O)NCCNc2ccc([N+](=O)[O-])cn2)cc1`: the inhibition is -2.53% (inactive).
In the case of `O=C(CNC(=O)C1COc2ccccc2O1)N/N=C/c1cc(Br)c(O)c(Br)c1` (centres undefined) it was 10.8% (inactive).
With `COc1ccccc1N1CCN(S(=O)(=O)CCNC(=O)c2ccc(OC(C)C)cc2)CC1`, the inhibition was -5.21% (inactive).

(Values after PubChem BioAssay AID2057 (The Scripps Research Institute Molecular Screening Center, 2009).)
